Among all 420,000 compounds or so, about 50,000 (12%) were called active. Not shown: some 26% with an inconclusive outcome. The call rests on the fitted dose curve; in most records, active means well fitted inhibition curve with a large enough effect; inconclusive means small, poorly fitted or top-dose-only effect; inactive means flat fitted curve, though single readings scatter. Shown is part of a subset that was picked to be rich in actives. Entries that show only a call come without a potency.
Experiment: qHTS for Inhibitors of human tyrosyl-DNA phosphodiesterase 1 (TDP1): qHTS in cells in presence of CPT; further: nearly all actives have a fitted effect of over 55% in size
Settings: chicken DT40 Tdp1-/-;hTDP1 cells + 20 nM CPT, ATP luminescence, 48 h; series mostly up to 46.2 µM
Outline: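 Chicken DT40 Tdp1-/- cells complemented with human TDP1, 400 cells/well, exposed to compounds plus 20 nM camptothecin for at least 48 h at 37 C; viability read as ATP content by CellTiter-Glo luminescence.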
Potency means the concentration at half of the fitted maximal effect.

SMILES | Potency
CC(C)(C)NC(=O)C(c1ccc(Cl)cc1)N(CCO)C(=O)c1snc(C(N)=O)c1N (stereo not given) | 13 µM (active)
CC(C)(C)OC(=O)N1CCC(c2c(C(=O)N3CCN(c4cccc(Cl)c4)CC3)cnn2-c2cccc(Cl)c2)CC1 | 14.6 µM (active)
COc1cc(CC(=O)Nc2nc(-c3ccc(F)c(F)c3)cs2)cc(OC)c1OC | 7.31 µM (active)
COc1cccc(NC(=S)N(Cc2ccc(C)cc2)Cc2ccccn2)c1 | inactive
CC(C)C(NC(=O)C1CCC(C(C)(C)C)CC1)C(=O)NCCCN1CCCCC1 (stereo not given) | inactive
CS(=O)(=O)n1nc(-c2ccccc2)nc1NCc1ccco1 | inactive
CCOc1ccc(OCC(=O)OC(C)C(=O)NC2CCCCC2C)cc1 (stereo not given) | inactive
CCCCNc1ccc(-c2nc(-c3ccncc3)no2)cc1[N+](=O)[O-] | inactive
CCN(C(=O)COC(=O)c1ccccc1O)c1cccc2ccccc12 | inactive
O=C(Nc1ccc2nc(SCC(=O)N3CCCc4ccccc43)sc2c1)c1ccc(F)cc1 | 5.8 µM (active)
CN(C)Cc1c(O)ccc2occ(C(O)c3ccccc3)c12 (stereo not given) | inactive
COc1ccccc1CCNC(=O)c1cnccn1 | inactive
C=CCNCCCCOc1ccccc1 | inactive
CNc1nc(-c2ccccc2)cc(-c2ccccc2)n1 | inactive
CN(C)S(=O)(=O)c1ccc(N2CCCC2)c(C(=O)NCc2ccccc2)c1 | inactive
CCOc1cccc(-c2nnc(SCC(=O)NC3CC3)n2C)c1 | inactive
CN(C)S(=O)(=O)c1cccc(NC(=O)Cc2ccsc2)c1 | inactive
Cc1ccc(CCC(=O)Nc2ncc(Cc3cc(Cl)ccc3Cl)s2)o1 | 0.731 µM (active)
Cn1c(=O)c2c(nc(Oc3ccc(C#N)cc3)n2Cc2ccc(Cl)cc2Cl)n(C)c1=O | inactive
COc1ccccc1C(CNC(=O)c1ccc(C)c(S(=O)(=O)N2CCCCC2)c1)N(C)C (stereo not given) | inactive
CCC1(c2ccccc2)NC(=O)N(CC(=O)Nc2ccccc2C(=O)NC2CCCC2)C1=O (stereo not given) | inactive
CCOC(=O)N1CCN(C(c2ccnc3ccccc23)c2nnnn2-c2c(C)cccc2C)CC1 (stereo not given) | inactive
O=c1c(=O)n(Cc2c(F)cccc2Cl)ccn1Cc1ccccc1 | inactive
Cc1c(C(=O)NCC(c2ccco2)N2CCCC2)oc2ccc(Cl)cc12 (stereo not given) | 20.6 µM (active)
C=CCn1c(SCc2ccc(C(=O)NCCO)cc2)nc2ccccc2c1=O | inactive
O=C(Nc1cc2c3c(c1)C1CCCC1CN3CC1CCCC21)c1ccc([N+](=O)[O-])cc1 (stereo not given) | inactive
CCOC(=O)N1CCC(NC(=O)c2cnn3ccccc23)CC1 | inactive

SMILES | Potency
N#Cc1cccc(CSc2ncnc(N)n2)c1 | inactive
COc1ccc(CCNC(=O)c2cnc3sc(N4CCCCCC4)nn3c2=O)cc1OC | 11.6 µM (active)
CCOC(=O)N1CCN(CCC(=O)Nc2ccccc2)CC1 | inactive
COC(=O)CCCCC1=CCC2C(=O)C=C(O)C2C1 (stereo not given) | inactive
COc1ccc(C(=O)CSc2nc(C)cc(C)n2)cc1[N+](=O)[O-] | inactive
O=C(N[C@H]1C/C=C\C(c2ccc(F)cc2)N(Cc2ccccc2)C(=O)C1)OCC1c2ccccc2-c2ccccc21 (stereo not given in full) | 18.4 µM (active)
COc1ccc(Cn2c(=O)[nH]c3cc(C(=O)N4CCN(C(=O)c5ccco5)CC4)ccc3c2=O)cc1 | 11.2 µM (active)
COc1ccc(N(CC(=O)Nc2cccc3ccccc23)S(C)(=O)=O)c(OC)c1 | inactive
NC(=O)c1ccc(Nc2ccc3nonc3c2[N+](=O)[O-])cc1 | inactive
CCN(CC)C(=O)C1=C(C)N(Cc2ccc(F)cc2)C(=O)C(CC(=O)NCc2cccc3ccccc23)C1 (stereo not given) | inactive
O=C(N/N=C/c1ccco1)c1csc2c1CCCC2 | inactive
O=C(Cn1c[n+](CC(=O)c2ccc([N+](=O)[O-])cc2)cn1)c1ccc([N+](=O)[O-])cc1 | 16.4 µM (active)
O=C(Oc1ccccc1)c1ccc2nccnc2c1 | inactive
O=C(CSc1n[nH]c(-c2ccccc2)n1)N1CCCCC1 | inactive
Cc1ccc(SCC(=O)Nc2ccc3oc(-c4ccccc4C)nc3c2)cc1 | inactive
Cc1c(NC(=O)C(C)OC(=O)c2c3c(nc4ccccc24)CCC(C)C3)c(=O)n(-c2ccccc2)n1C (stereo not given) | 13 µM (active)
COc1ccccc1NC(=O)c1c(Br)cnn1C | inactive
CCOc1ccc(N(C(=O)c2snc(C(N)=O)c2N)C(C(=O)NCC2CCCO2)c2c[nH]c3ccccc23)cc1 (stereo not given) | inactive
O=C(Nc1cc(-c2nc3ncccc3o2)ccc1Cl)c1ccco1 | inactive
Cc1cc(C(=O)COC(=O)C2CC2)c(C)n1-c1ccc(F)cc1 | inactive
CCCCOc1ccc(C(=O)NCC(=O)OCC(=O)N2CCN(S(=O)(=O)c3ccc(C)cc3C)CC2)cc1 | inactive
CCOC(=O)c1ccc(NC(=O)CSc2nnc(COc3ccccc3OC)n2C)cc1 | inactive
Cc1c(Br)c([N+](=O)[O-])nn1CC(=O)N1CCN(Cc2ccccc2)CC1 | inactive
C=CCn1c(=NC(=O)c2cccs2)sc2cc(NC(C)=O)ccc21 | 13 µM (active)
Cc1cc(C(=O)NC2CCN(Cc3ccccc3)CC2)n[nH]1 | inactive
CCCCn1c(N)c(N(CCOC)C(=O)c2cccc(OCc3ccccc3)c2)c(=O)[nH]c1=O | inactive
CN1C(=O)[C@H]2[C@@H](/C=C/c3ccccc3)N3C(=O)CN(Cc4ccc(-c5ccccc5)cc4)C(=O)[C@@]3(C)[C@H]2C1=O | 25.9 µM (active)

SMILES | Potency
O=C(COC(=O)c1c2c(nc3ccccc13)CCCC2)c1ccc(Br)s1 | 8.2 µM (active)
O=C(c1ccc2c(c1)OCO2)N1CCN(C(=O)c2ccco2)CC1 | inactive
COC(=O)C[C@@H]1C=C[C@@H](NC(=O)c2cccnc2)[C@@H](CO)O1 | inactive
Cn1nccc1NC(=O)Nc1ccc(OC(F)(F)F)cc1 | inactive
CCOc1ccc(N(CC)S(=O)(=O)N2CCCC(C(=O)NCc3ccc(SC)cc3)C2)cc1 (stereo not given) | 23.1 µM (active)
CC1CCC(CN2CCN=C2N(C)C)CC1 (stereo not given) | 8.2 µM (active)
Clc1ccc2nc(-c3ccccc3)nc(C(Cl)Cl)c2c1 | 0.164 µM (active)
CC(=O)Nc1ccc(S(=O)(=O)Nc2ccc(N3CCCCC3)cc2)cc1 | 4.61 µM (active)
COc1ccc2c(CC(=O)N3CCc4cc(OC)c(OC)cc4C3)coc2c1 | inactive
Cc1nc(NCCN)c(C#N)c2c1COC(C)(C)C2 | inactive
COc1ccccc1C(=O)NC(=S)Nc1ccc(N2CCOCC2)cc1 | inactive
[O-][n+]1ccc(OCc2ccccc2)cc1 | inactive
COc1ccc(CCNC(=O)C2CCN(c3nn4c(=O)cc(C)nc4s3)CC2)cc1OC | inactive
CC(=O)c1c(C)[nH]c(C(=O)OCC(=O)NCCC(C)C)c1C | inactive
CCc1cc(-c2nnc(SCC(=O)NC3CC3)n2C)cs1 | inactive
COCCn1c(SC(C)C(=O)NC2CC2)nnc1-c1cccc(C)c1 (stereo not given) | inactive
O=C(Cn1cnc2c(cnn2-c2ccc(F)cc2)c1=O)NCCc1ccccc1 | inactive
O=C(O)c1ccc(/C=N/NC(=O)c2ccc(Br)cc2)cc1 | inactive
Cc1nc(N2CCOCC2)c2c(C(=O)NCc3cccc(Cl)c3)c(C)oc2n1 | inactive
O=C(NCc1ccccn1)[C@@H]1CCCN1C(=O)[C@@H]1CCCN1C(=O)c1ccccc1 | inactive
COc1ccccc1NC(=O)C(CC(=O)O)Cc1cc(C)cc(C)c1 (stereo not given) | inactive
COc1cc(OC)cc(-c2nc3nc(C)c(CCC(=O)Nc4ccccc4)c(C)n3n2)c1 | 14.6 µM (active)
COc1cccc(OC)c1CN(C)C(=O)c1cnccc1C(F)(F)F | inactive
Cc1nc(NNC(=O)c2ccccc2)cc(-c2ccccc2)n1 | inactive
Cc1ccc(CNC(=O)c2cccnc2Cl)cc1 | inactive
CC1(C)CC(=O)C=C(N2CCCC2)C1 | inactive
CC(=O)Nc1ccc(S(=O)(=O)N2CCC(C(=O)NC3CC3)CC2)cc1 | inactive

SMILES | Potency
O=C(CN(C(=O)c1csnn1)c1cccc(Cl)c1)NC1CCCC1 | inactive
Cc1cc(NC(=O)CCC(=O)N(CC(=O)NC2CCCC2)c2ccc(F)cc2)no1 | inactive
Cc1cccc(NC(=O)c2cccnc2Cl)n1 | inactive
Cc1cccc(Cc2c(C)nc3nc(SCc4ccccc4Cl)nn3c2C)c1 | 23.1 µM (active)
COc1ccc(NC(=O)c2cc(=O)[nH]c3ccccc23)cc1S(=O)(=O)N1CCOCC1 | inactive
Cc1cc(F)ccc1S(=O)(=O)Nc1ncnc2scc(-c3ccc(F)cc3)c12 | inactive
COc1ccc(C(=O)Nc2ccnn2C2CCN(Cc3ccncc3)CC2)cc1 | inactive
O=C(Nc1ccc2oc(-c3ccc(O)c(Br)c3)nc2c1)c1cc2ccccc2o1 | inactive
Cc1nn(-c2ccccc2)c2c1C(c1ccc(F)cc1)C(C#N)=C(N)O2 (stereo not given) | inactive
CC1(C)C[C@H]2C3=CCC4[C@@]5(C)CC[C@H](O)[C@](C)(CO)C5CC[C@@]4(C)[C@]3(C)C[C@@H](O)[C@@]2(CO)[C@@H](O)[C@@H]1O (stereo not given in full) | inactive
O=C(Nc1cccc2ccccc12)NC1CC1 | inactive
Cc1ccc(C)c(NC(=O)Cn2ccn(-c3ccc(F)cc3)c(=O)c2=O)c1 | inactive
Cc1ccc(C(=O)Nc2cccc3ncccc23)cc1[N+](=O)[O-] | inactive
CC(=O)N1CCc2c(sc(NC(=O)CCS(=O)(=O)c3ccccc3)c2C#N)C1 | 20.6 µM (active)
COc1ccc(-c2cnc(SCCNC(=O)c3ccc4c(c3)OCO4)[nH]2)cc1 | inactive
Cc1noc(C)c1-c1nc(Nc2ccccc2)c2ccccc2n1 | inactive
COc1ccc(CCC(C)N2CCc3ccccc3C2)cc1 (stereo not given) | inactive
CCN(CC)S(=O)(=O)c1ccc(C(=O)N2CCN(C3=NS(=O)(=O)c4ccccc43)CC2)cc1 | inactive
Cc1ccc(-c2nc(-c3ccncc3)no2)c(C)c1 | inactive
CCN(CC)c1ccc2oc(=O)c(C)nc2c1 | 5.17 µM (active)
COc1cc2c(cc1OC)C(C(=O)Nc1cc(C)c(OC)c(C)c1)CC(=O)N2 (stereo not given) | inactive
CCCNC(=O)CCn1cc(-c2ccc(OC)cc2)nc1CCN | inactive
COc1ccccc1-n1c(CNC(=O)c2ccccc2)nnc1SCC(=O)Nc1nnc(C)s1 | inactive
O=C(NCCc1c[nH]c2ccccc12)c1cccc(Br)c1 | inactive

— PubChem BioAssay AID686979 (National Center for Advancing Translational Sciences (NCATS), 2013)
